High-throughput results as filed in PubChem.
tim23-1 inh – growth inhibitors of tim23-1 mutant yeast | inhibition, % at 20 µM | actives 1.3% (n = 330,000) | AID 463212 | S. cerevisiae tim23-1 growth, BacTiter-Glo luminescence, 24 h;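 active means growth inhibition of the mutant yeast at or above 50%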;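 further: temperature-sensitive mutant grown at 25 °C; plate controls were DMSO-treated mutant yeast for no effect and medium wells lacking yeast for full effect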
NALP1 inh – blocks the NALP1 inflammasome reconstituted in yeast | S. cerevisiae NALP1/ASC/caspase-1 growth, X-gal OD620, 72 h | inhibition, % at 10 µM | actives 0.61% (n = 280,000) | AID 2071; in the data active means inhibition mostly above about 24%, no sharp cut-off; inactive means mostly below about 32%
TIM10 inh – TIM10 yeast growth inhibition; S. cerevisiae TIM10 strain growth, BacTiter-Glo luminescence, 24 h; actives 1.4% (n = 330,000); inhibition, % at 10 µM;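 active means inhibition of 40% or more at the single tested concentration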;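 further: wild-type TIM10 isogenic control strain grown at permissive 25 °C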
NALP3 yeast inh – inhibitors of NALP3 inflammasome in yeast | Yeast reconstituted NLRP3/ASC/caspase-1, beta-gal luminescence, 24 h | inhibition, % at 10 µM | actives 0.39% (n = 330,000);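 active means inhibition of 50% or more; inactive means inhibition below 50%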;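 further: plate controls were induced DMSO wells for no effect and uninduced yeast grown without galactose for full effect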
tim10-1 inh – inhibits growth of tim10-1 mutant yeast; S. cerevisiae tim10-1 ts strain growth, BacTiter-Glo, 24 h; inhibition, % at 20 µM; actives 2.2% (n = 330,000); AID 463190;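 active means inhibition of at least 40%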;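 further: mutant grown at 25 °C; 0% = DMSO wells with yeast and 100% = wells holding no yeast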
PfHsp90 set2 – reduces growth (ATP signal) of yeast expressing P. falciparum Hsp90; AID 504621; S. cerevisiae expressing PfHsp90, BacTiter-Glo ATP, 48 h; yeast lacking PDR1 and PDR3 efflux regulators; actives 0.32% (n = 310,000); inhibition, % at 9.4 µM;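 active means every replicate shows inhibition above about 80%, whatever the replicate mean, limit read from the data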;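 further: 0% = DMSO neutral controls and 100% = 20 µM radicicol positive controls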
tim10-1 conf – confirmation of tim10-1 mutant yeast growth inhibitors | shares compounds with tim10-1 inh | S. cerevisiae tim10-1 ts strain growth, BacTiter-Glo, 24 h | actives 56% (n = 7,400) | inhibition, % at 20 µM;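 active means inhibition of yeast growth at or above a set limit in either of two repeat tests at 20 µM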;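 further: tim10-1 mutant grown at permissive 25 °C to find synthetic lethal compounds; 0% = DMSO yeast wells and 100% = medium wells without yeast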
TIM10 conf – confirmation of TIM10 yeast growth inhibitors; shares compounds with TIM10 inh; S. cerevisiae tim10 strain growth, BacTiter-Glo luminescence, 24 h; inhibition, % at 10 µM; actives 63% (n = 4,600); AID 463215;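 active means inhibition of yeast growth at or above a set limit in either of two replicates at 10 µM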;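 further: this counterscreen used the strain with wild-type TIM10; 0% = yeast with DMSO and 100% = medium wells lacking yeast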
Active calls of the source: *; nt = no result shown. An excerpt weighted towards active compounds, which were near 4.1% of everything screened.

SMILES | tim23-1 inh | NALP1 inh | TIM10 inh | NALP3 yeast inh | tim10-1 inh | PfHsp90 set2 | tim10-1 conf | TIM10 conf
CC(/C=N/n1c(C2CCCCC2)n[nH]c1=S)=C\c1ccccc1 | 38 | 3 | 49* | 22 | 48* | -29 | 19 | 31*
Cc1nnnn1/C(=C\c1ccccc1)C(=O)OCC(=O)N(C)C1CCS(=O)(=O)C1 (centres undefined) | 11 | -2 | 0 | 16 | 18 | -7 | nt | nt
COc1cc(C(=O)ON=C2C=C(C)C(=O)C(C)=C2)cc(OC)c1OC | 29 | 33 | 26 | 3 | 29 | 1 | nt | nt
O=C(NC12CC3CC(CC(C3)C1)C2)c1ccccc1O | 32 | 14 | 49* | -5 | 50* | 9 | 51* | 48*
COc1ccc2c(c1OC)C(=O)OC2Nc1nc(-c2cc3cc(Br)ccc3oc2=O)cs1 (centres undefined) | 40 | nt | 58* | 43 | 49* | 1 | 61* | 71*
CCc1sc(C(=O)N2CCN(C(=O)c3ccccc3)CC2)cc1C | -2 | nt | -10 | 18 | -12 | 7 | nt | nt
COc1ccc(O)c(/C=N/Nc2nc(C)cc(-c3ccccc3)n2)c1 | 45 | nt | 42* | 24 | 43* | -5 | 40* | 47*
O=C(c1ccc(Cl)c([N+](=O)[O-])c1)N1CCCc2ccccc21 | 23 | 3 | -16 | 40 | 15 | 7 | nt | nt
CCC(=O)n1nc(-c2ccccc2)nc1N | -1 | 2 | 5 | 15 | 6 | -9 | nt | nt
O=C(Nc1ccc(C(=O)N2CCN(c3ccc(Cl)cc3)CC2)cc1)C1=CSCCO1 | 31 | 12 | 47* | 15 | 47* | 3 | 48* | 45*
Cc1nn(C(C)(C)C)c(OC(=O)c2ccco2)c1Sc1ccccc1 | 44 | -7 | 47* | -3 | 49* | -16 | 39* | 46*
Cc1noc(C)c1NC(=O)N(C)C[C@H]1Oc2c(NC(=O)C3CCCCC3)cccc2C(=O)N([C@H](C)CO)C[C@@H]1C | -7 | nt | -4 | 9 | -8 | 11 | nt | nt
N/C(=N\OC(=O)Cc1ccc(-c2ccccc2)cc1)c1ccccn1 | 30 | -2 | 53* | 18 | 54* | -1 | 50* | 28
S=c1[nH]nc(C2CCCCC2)n1/N=C/c1cccs1 | 38 | 10 | 41* | 24 | 43* | -11 | 11 | 40*
O=C(N/N=C\c1ccccc1OCc1ccccc1)c1ccco1 | 34 | 31 | 50* | 29 | 43* | -12 | 22 | 31*
CC(C)(C)C1=CC(=O)C(=O)C(C(C)(C)C)=C1 | 24 | 51* | 40* | -8 | 47* | 103* | 39* | 26
CC1(C)CC2CC(C)(CN2C(=S)NC(=O)c2ccccc2Cl)C1 (centres undefined) | 48 | 37 | 42* | 50 | 41* | 13 | 32* | 10
CC(C)c1nc2oc3c(NCC4CCCO4)ncnc3c2c2c1CCC2 (centres undefined) | 31 | 11 | 45* | -6 | 46* | nt | 27 | 13
COc1cccc(N(CC(=O)NCc2ccco2)C(=O)CCC(=O)Nc2nccs2)c1 | -4 | nt | 4 | 15 | 16 | -24 | nt | nt
CC1CN(S(=O)(=O)c2cccs2)CC(C)O1 (centres undefined) | -12 | 11 | 0 | -21 | -9 | 25 | nt | nt
Cc1ccc(NC(=O)COC(=O)c2ccc(CN3CCCC3=O)cc2)cc1C | 18 | nt | 2 | 22 | 13 | nt | nt | nt
O=C(c1ccc2[nH]c3c(c2c1)CCCC3)N1CCN(c2ccc(F)cc2)CC1 | 46 | 35 | 42* | 8 | 41* | -45 | 15 | -6
COc1ccccc1/C=N/n1cnnc1 | 19 | 0 | 4 | 12 | 5 | -11 | nt | nt
C=C1C(=O)C=C2CN(C(=O)c3ccccc3)[C@@](Cc3ccc(F)cc3)(C(=O)OC)[C@@H]12 | 49 | 63* | 48* | 31 | 61* | 3 | 52* | 51*
CN1CCc2c(C#N)c(N3CCCCC3)nc(NCc3ccccc3)c2C1 | 25 | 7 | 43* | 2 | 48* | nt | 32* | 17
SMILES | tim23-1 inh | NALP1 inh | TIM10 inh | NALP3 yeast inh | tim10-1 inh | PfHsp90 set2 | tim10-1 conf | TIM10 conf
COc1ccc(CNC(=O)C2CCC(CNS(=O)(=O)c3cccs3)CC2)cc1 (centres undefined) | 5 | 4 | 11 | -18 | -14 | 2 | nt | nt
O=C(/C=C/c1cccc(OCc2ccccc2)c1)c1cccnc1 | 37 | 26 | 65* | 7 | 57* | 1 | 50* | 52*
CC(=O)Nc1ccc(NS(C)(=O)=O)cc1 | 9 | -4 | 7 | 1 | 13 | 16 | nt | nt
Cc1cccc(Cc2c(C)nc3c(C(=O)NCc4ccco4)cnn3c2C)c1 | 44 | -2 | 48* | 9 | 41* | nt | 42* | 40*
CCN1C(=O)/C(=C\c2nc3ccccc3c(=O)n2-c2ccccc2)c2ccccc21 | 50 | 35 | 43* | 40 | 42* | 5 | 33* | 18
CN(C)CC(C(=O)c1ccccc1)c1ccccc1 (centres undefined) | 50 | 18 | 51* | -14 | 50* | -27 | 57* | 60*
CCCCC(CC)C(=O)Nc1ncc([N+](=O)[O-])s1 (centres undefined) | 45 | 0 | 49* | 6 | 61* | -1 | 62* | 24
COC(=O)c1c(N2C(=O)CC(Sc3ccccc3C(=O)O)C2=O)sc2c1CCCC2 (centres undefined) | 26 | -2 | 46* | 1 | 46* | -1 | 47* | 17
Cc1noc(C)c1C(=O)Nc1nc(C23CC4CC(CC(C4)C2)C3)cs1 | 44 | 22 | 48* | 33 | 52* | -20 | 38* | 39*
C/C(=N\NC(=S)NCCc1ccccc1)c1cccc(Br)c1 | 10 | 17 | 37 | 31 | 17 | -25 | nt | nt
COc1nnc(-c2ccc(N3CCCCC3)c(NC(=O)COc3ccccc3)c2)c2ccccc12 | nt | nt | nt | nt | nt | 7 | nt | nt
CCc1cccc(N=c2c([N+](=O)[O-])nn(-c3ccc4c(c3)OCCO4)n2O)c1 | 47 | -6 | 57* | -23 | 48* | -37 | 31* | 42*
